Results filed as inconclusive are left out. Active and inactive are the calls of the source. Unless noted, calls follow the shape of the dose curve; as a rule, active = well fitted curve in the direction sought with a large enough effect; inconclusive = small, poorly fitted or top-dose-only effect, or another doubt; inactive = no such curve, though single readings can be large; an effect the other way counts as inactive or inconclusive.
Key:
[1] = biological target: Lysosomal acid glucosylceramidase (Homo sapiens) (UniProt P04062); assay: Glucocerebrosidase-p2 (AID 348; in the data active = potency below about 10 µM; also: potency is read from the fitted curve at half-maximal effect); details: purified GBA, blue fluorogenic substrate, 40 min
Method in brief: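 Normal human glucocerebrosidase (0.2 nM) with blue fluorogenic substrate (80 uM final) in citrate/phosphate pH 5.9 with 10mM sodium taurocholate, 0.01% tween-20; 40 min RT, NaOH/glycine stop; fluorescence Ex 365/Em 440; AC50 from a titration from 0.6 nM upwards.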

[2] = AP1 Signaling Pathway (AID 357; active = well fitted curve in either direction with a large enough effect, not every such curve was filed as active;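 also: ME-180 reporter cells stimulated with EGF at its EC50 level; % is scaled to controls: 0 for no effect and ±100 for the full control effect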); details: ME-180 AP-1-bla reporter, EGF-induced, beta-lactamase ratio, 5 h; at 7.69 µM (top of the series) unless noted
Method in brief: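 A ratiometric CCF4 readout (405 nm excitation; 460 and 530 nm emission) quantified AP-1-driven beta-lactamase in ME-180 cells after 5 h with compound and EC50 EGF; AC50 values were derived for activators and inhibitors.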

[3] = biological target: Cytochrome P450 1A2 (Homo sapiens) (UniProt P05177); assay: p450-cyp1a2 (AID 410; calls by dose curve;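 also: -100% = full effect of reference inhibitor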); details: recombinant CYP1A2, luciferin-ME demethylation, luminescence; series mostly up to 11.4 µM
Method in brief: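 Read-out is luminescence from luciferin produced by CYP1A2 demethylation of Luciferin-ME (100uM, at Km). Detection reagent stopped the 60 min NADPH-dependent reaction; signals were normalized to 57 uM furafylline.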

[4] = Stat Signaling Pathway (AID 446; active = well fitted curve in either direction with a large enough effect, not every such curve was filed as active;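 also: ME-180 cervical cancer cells given 40 pM IL-6 alongside compound; SIE-controlled beta-lactamase reporter measured as 460/530 nm FRET emission ratio; % is scaled to controls: 0 for no effect and ±100 for the full control effect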); details: ME-180 (cervical carcinoma) SIE beta-lactamase reporter, IL-6 stimulated, 5 h; at 7.69 µM (top of the series) unless noted
Method in brief: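 Compound effects on IL-6-induced STAT reporter activity were measured in ME-180 cells. After overnight culture, cells were co-treated with 40 pM IL-6 for 5 hrs before beta-lactamase substrate loading at room temperature.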

[5] = biological target: Glucocorticoid receptor (Homo sapiens) (UniProt P04150); assay: GR-GFP Redistribution (AID 450;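 active = compounds whose dose series gives a full or clear partial fitted curve of increased nuclear translocation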; also: potency is read from the fitted curve at half-maximal effect); details: U2OS GR-GFP nuclear translocation, laser cytometry, 2 h
[6] = biological target: Glucocorticoid receptor (Homo sapiens) (UniProt P04150); assay: GR-EFC Redistribution (AID 451; calls by dose curve; also: potency is read from the fitted curve at half-maximal effect); details: CHO-K1 GR-EFC translocation, beta-gal luminescence, 2 h
Method in brief: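 Translocation of GR-ED fusion to nuclear EA restores b-gal, read by luminescence after 1 h room-temperature detection. Engineered CHO-K1 biosensor cells, 1,000/well, exposed 2 h at 37 C to titrations up to 46 uM final.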

[7] = biological target: Mitogen-activated protein kinase 10 (Mus musculus) (UniProt Q61831); assay: JNK3 AlphaScreen Assay (AID 530; active = well fitted curve in either direction with a large enough effect, not every such curve was filed as active;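 also: kinase came from lysate of stimulated human HepG2 cells; signal reports phosphorylation of biotinylated GST-cJun 1-79 at Ser73 with 10 µM ATP; % is scaled to controls: 0 for no effect and ±100 for the full control effect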); details: JNK3 lysate, c-Jun phosphorylation; series mostly up to 11.4 µM
Method in brief: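 Kinase buffer: 20 mM Tris-HCl pH 7.6, 10 mM MgCl2, 1 mM DTT, 0.1 mM Na3VO4, 0.01% Tween-20; ATP 10 uM. Substrate biotin-GST-cJun(1-79), enzyme from activated HepG2 lysates. Detection by Ser73 phospho-antibody AlphaScreen.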

[8] = biological target: 3',5'-cyclic-AMP phosphodiesterase 4B (Homo sapiens) (UniProt Q07343); assay: qHTS Assay for Inhibitors of PDE-IV (AID 607; active = well fitted activation curve with a large enough effect in the main read-out, with a control signal flat, not every such curve was filed as active; also: % of control where 0% means no effect); details: HEK293 ACTOne CNG channel cells, membrane potential fluorescence; series mostly up to 22.9 µM
Method in brief: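 ACTOne HEK293 cells carry a modified cAMP-gated CNG channel and express endogenous PDE4; plated 1000 cells/well, compounds up to 22.9 uM final. Membrane-potential dye fluorescence (ex 535/em 590) was read; parental cells received 10 uM forskolin + 100 uM RO 20-1724.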

[9] = biological target: Cytochrome P450 2C9 (Homo sapiens) (UniProt P11712); assay: qHTS Assay for Inhibitors and Substrates of Cytochrome P450 2C9 (AID 883); details: recombinant CYP2C9, luciferin-H luminescence, 60 min; series mostly up to 11.4 µM; also: % is scaled to controls: 0 for no effect and ±100 for the full control effect; nearly all actives have a fitted effect of over 60% in size
Method in brief: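 Turnover of Luciferin-H (100uM, KM) by 10nM human CYP2C9 was measured over 60 min at 37C with NADPH regeneration; inhibitors and some substrates reduce luminescence. Data normalized to sulphaphenazole 57uM.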

[10] = biological target: Cytochrome P450 2D6 (Homo sapiens) (UniProt P10635); assay: qHTS Assay for Inhibitors and Substrates of Cytochrome P450 2D6 (AID 891); details: recombinant CYP2D6, luciferin-ME EGE luminescence; series mostly up to 11.4 µM;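 also: luciferin methyl ether substrate demethylated by CYP2D6 with NADPH regeneration; % is scaled to controls: 0 for no effect and ±100 for the full control effect; nearly all actives have a fitted effect of over 60% in size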
Method in brief: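 Luminescent read-out of luciferin formed by 5 nM human CYP2D6 demethylating 30 uM Luciferin-ME EGE (Km level) over 60 min at room temperature after NADPH regeneration addition. Data normalized to full inhibition by 1.43 uM quinidine.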

[11] = biological target: Cytochrome P450 2C19 (Homo sapiens) (UniProt P33261); assay: qHTS Assay for Inhibitors and Substrates of Cytochrome P450 2C19 (AID 899); details: recombinant CYP2C19, luciferin-H EGE luminescence; series mostly up to 11.4 µM; also: % is scaled to controls: 0 for no effect and ±100 for the full control effect; nearly all actives have a fitted effect of over 60% in size
Method in brief: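 Reactions contain 5nM enzyme, 10uM Luciferin-H EGE (KM) and 50mM KPO4; compound preincubates 10 min at 37C, NADPH regeneration starts turnover for 60 min. Luminescence after detection reagent gives activity.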

[12] = biological target: ATP-dependent 6-phosphofructokinase (Trypanosoma brucei brucei) (UniProt O15648); assay: qHTS Assay to Find Inhibitors of T. brucei phosphofructokinase: hit validation (AID 492961);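 also: luminescence reports ADP formed as PFK phosphorylates fructose-6-phosphate with ATP; % is scaled to controls: 0 for no effect and ±100 for the full control effect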; details: T. brucei PFK, ADP-Glo luminescence; series mostly up to 51.4 µM
Method in brief: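 Measures ADP output of PFK (1.25 nM) at 0.1 mM ATP, 0.5 mM F6P, pH 8.0 TEA buffer with 5 mM MgCl2. No-enzyme wells define full inhibition; uninhibited enzyme wells define zero.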

[13] = biological target: Ubiquitin carboxyl-terminal hydrolase 1 (Homo sapiens) (UniProt O94782); assay: Inhibitors of USP1/UAF1: Pilot qHTS (AID 504865); details: purified USP1/UAF1, Ub-rhodamine cleavage fluorescence; series mostly up to 114 µM;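 also: rhodamine fluorescence freed from ubiquitin-rhodamine substrate followed over time; top concentration of the series differs between compounds; % is scaled to controls: 0 for no effect and ±100 for the full control effect; nearly all actives have a fitted effect of over 35% in size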
Method in brief: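 Kinetic fluorescence assay: 1nM USP1/UAF1, 15 min compound preincubation, then 150nM Ub-Rho; 480/540 nm.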

[14] = biological target: Luciferin 4-monooxygenase (Photinus pyralis) (UniProt P08659); assay: Biochemical firefly luciferase enzyme assay for NPC (AID 624030);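 also: purified P. pyralis luciferase at 10 nM with luciferin and ATP substrate; 0% = DMSO and -100% = full luciferase inhibition by PTC124 control; nearly all actives have a fitted effect of over 70% in size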; details: purified P. pyralis luciferase, luminescence, 5 min; series mostly up to 58.6 µM
Method in brief: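 Direct inhibition of firefly luciferase enzyme (10 nM final, 50 mM Tris Acetate) assessed by luminescence within 5 minutes. Percent activity scaled between DMSO and PTC124 positive control, with concentration-effect curves classified by fit quality and response.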

[15] = S16 Schwann cell PMP22 intronic element firefly luciferase assay (AID 624032); details: S16 rat Schwann cells, PMP22 element FLuc, 24 h; series mostly up to 57.5 µM;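 also: plate controls were DMSO for no effect and PTC124 positive control mean for full effect; nearly all actives have a fitted effect of over 30% in size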
Method in brief: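 Luciferase reporter of PMP22 intronic-element expression in stably transfected S16 rat Schwann cells, read by ONE-Glo luminescence after 24 h compound exposure at 37 C. Activity scaled between DMSO (0%) and positive-control PTC124; concentration-effect curves quality-classified.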

[16] = S16 Schwann cell PMP22 intronic element beta-lactamase assay (AID 624044; calls by dose curve;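 also: 0% = DMSO and -100% = potassium clavulanate positive control; nearly all actives have a fitted effect of over 15% in size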); details: S16 rat Schwann cells, PMP22 element beta-lactamase FRET, 24 h; series mostly up to 38.3 µM
Method in brief: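 Beta-lactamase reporter under a PMP22 intronic regulatory element in stable S16 rat Schwann cells; 24 h compound exposure. 460 nm blue signal normalized between DMSO (0%) and potassium clavulanate, with 535 nm FRET tracking viability; curves classed by r2 and response.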

[17] = qHTS profiling for inhibitors of Plasmodium falciparum proliferation (AID 504749);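 also: 0% = DMSO vehicle and full inhibition = artemisinin control; nearly all actives have a fitted effect of over 60% in size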; details: P. falciparum in erythrocytes, SYBR Green DNA, 72 h, at 28.7 µM (top of the series)
Method in brief: (§1)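 In a 72 h erythrocytic culture (37 C, humidified, 5% CO2) at 2.5% hematocrit and 0.3% starting parasitemia, compounds were tested; SYBR Green I in detergent lysis buffer stained parasite DNA overnight.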

3D7 = assay: as above; details: P. falciparum in erythrocytes, SYBR Green DNA, 72 h; series mostly up to 28.7 µM
Method in brief: as §1

7G8 = assay: as above; details: P. falciparum in erythrocytes, SYBR Green DNA, 72 h; series mostly up to 28.7 µM
Method in brief: as §1

AA1029 = assay: as above; details: P. falciparum in erythrocytes, SYBR Green DNA, 72 h; series mostly up to 28.7 µM
Method in brief: as §1

AS120 = assay: as above; details: P. falciparum in erythrocytes, SYBR Green DNA, 72 h; series mostly up to 28.7 µM
Method in brief: as §1

ATS189 = assay: as above; details: P. falciparum in erythrocytes, SYBR Green DNA, 72 h; series mostly up to 28.7 µM
Method in brief: as §1

ATS95 = assay: as above; details: P. falciparum in erythrocytes, SYBR Green DNA, 72 h; series mostly up to 28.7 µM
Method in brief: as §1

C2A = assay: as above; details: P. falciparum in erythrocytes, SYBR Green DNA, 72 h; series mostly up to 28.7 µM
Method in brief: as §1

CP185 = assay: as above; details: P. falciparum in erythrocytes, SYBR Green DNA, 72 h; series mostly up to 28.7 µM
Method in brief: as §1

CP191 = assay: as above; details: P. falciparum in erythrocytes, SYBR Green DNA, 72 h; series mostly up to 28.7 µM
Method in brief: as §1

CP192 = assay: as above; details: P. falciparum in erythrocytes, SYBR Green DNA, 72 h; series mostly up to 28.7 µM
Method in brief: as §1

CP194 = assay: as above; details: P. falciparum in erythrocytes, SYBR Green DNA, 72 h; series mostly up to 28.7 µM
Method in brief: as §1

CP201 = assay: as above; details: P. falciparum in erythrocytes, SYBR Green DNA, 72 h; series mostly up to 28.7 µM
Method in brief: as §1

CP203 = assay: as above; details: P. falciparum in erythrocytes, SYBR Green DNA, 72 h; series mostly up to 28.7 µM
Method in brief: as §1

CP211 = assay: as above; details: P. falciparum in erythrocytes, SYBR Green DNA, 72 h; series mostly up to 28.7 µM
Method in brief: as §1

CP215 = assay: as above; details: P. falciparum in erythrocytes, SYBR Green DNA, 72 h; series mostly up to 28.7 µM
Method in brief: as §1

CP217 = assay: as above; details: P. falciparum in erythrocytes, SYBR Green DNA, 72 h; series mostly up to 28.7 µM
Method in brief: as §1

CP237 = assay: as above; details: P. falciparum in erythrocytes, SYBR Green DNA, 72 h; series mostly up to 28.7 µM
Method in brief: as §1

CP238 = assay: as above; details: P. falciparum in erythrocytes, SYBR Green DNA, 72 h; series mostly up to 28.7 µM
Method in brief: as §1

CP247 = assay: as above; details: P. falciparum in erythrocytes, SYBR Green DNA, 72 h; series mostly up to 28.7 µM
Method in brief: as §1

CP250 = assay: as above; details: P. falciparum in erythrocytes, SYBR Green DNA, 72 h; series mostly up to 28.7 µM
Method in brief: as §1

Chain of Glucocorticoid receptor (Homo sapiens) (P04150 whole entry, looked up, the tested form may be a part): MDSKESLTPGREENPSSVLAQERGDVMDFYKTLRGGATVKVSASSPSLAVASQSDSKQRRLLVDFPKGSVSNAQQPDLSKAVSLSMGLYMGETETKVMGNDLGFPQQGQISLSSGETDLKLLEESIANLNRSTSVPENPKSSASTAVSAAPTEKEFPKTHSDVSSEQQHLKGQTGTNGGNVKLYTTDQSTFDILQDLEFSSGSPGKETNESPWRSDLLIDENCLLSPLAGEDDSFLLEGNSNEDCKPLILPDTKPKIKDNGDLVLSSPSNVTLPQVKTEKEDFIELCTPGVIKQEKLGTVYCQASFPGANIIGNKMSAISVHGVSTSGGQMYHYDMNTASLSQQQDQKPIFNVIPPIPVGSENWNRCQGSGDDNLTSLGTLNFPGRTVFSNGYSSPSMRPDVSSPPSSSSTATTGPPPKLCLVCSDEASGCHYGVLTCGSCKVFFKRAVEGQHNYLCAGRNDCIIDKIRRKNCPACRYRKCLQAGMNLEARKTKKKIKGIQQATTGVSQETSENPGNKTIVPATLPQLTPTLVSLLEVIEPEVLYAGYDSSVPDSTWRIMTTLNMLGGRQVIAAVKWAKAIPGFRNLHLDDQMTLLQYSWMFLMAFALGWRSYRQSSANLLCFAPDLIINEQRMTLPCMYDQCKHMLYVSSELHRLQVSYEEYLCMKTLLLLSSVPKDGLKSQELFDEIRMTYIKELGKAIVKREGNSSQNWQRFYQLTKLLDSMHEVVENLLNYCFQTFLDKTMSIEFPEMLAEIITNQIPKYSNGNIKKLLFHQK
Chain of Cytochrome P450 1A2 (Homo sapiens) (P05177 whole entry, looked up): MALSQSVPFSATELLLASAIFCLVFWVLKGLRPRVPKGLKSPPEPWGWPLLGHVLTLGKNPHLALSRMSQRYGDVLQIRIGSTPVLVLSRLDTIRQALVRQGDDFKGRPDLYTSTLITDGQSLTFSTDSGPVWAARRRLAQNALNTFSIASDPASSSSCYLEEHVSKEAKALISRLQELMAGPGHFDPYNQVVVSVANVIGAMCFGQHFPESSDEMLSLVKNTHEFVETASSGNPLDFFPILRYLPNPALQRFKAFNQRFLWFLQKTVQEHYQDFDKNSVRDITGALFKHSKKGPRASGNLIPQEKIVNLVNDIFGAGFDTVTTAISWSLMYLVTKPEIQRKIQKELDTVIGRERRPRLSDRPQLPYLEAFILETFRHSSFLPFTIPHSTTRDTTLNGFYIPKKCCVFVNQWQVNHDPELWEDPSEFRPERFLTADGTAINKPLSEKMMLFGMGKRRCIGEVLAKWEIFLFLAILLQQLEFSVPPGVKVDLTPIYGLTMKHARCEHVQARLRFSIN
Chain of Cytochrome P450 2C19 (Homo sapiens) (P33261 whole entry, looked up): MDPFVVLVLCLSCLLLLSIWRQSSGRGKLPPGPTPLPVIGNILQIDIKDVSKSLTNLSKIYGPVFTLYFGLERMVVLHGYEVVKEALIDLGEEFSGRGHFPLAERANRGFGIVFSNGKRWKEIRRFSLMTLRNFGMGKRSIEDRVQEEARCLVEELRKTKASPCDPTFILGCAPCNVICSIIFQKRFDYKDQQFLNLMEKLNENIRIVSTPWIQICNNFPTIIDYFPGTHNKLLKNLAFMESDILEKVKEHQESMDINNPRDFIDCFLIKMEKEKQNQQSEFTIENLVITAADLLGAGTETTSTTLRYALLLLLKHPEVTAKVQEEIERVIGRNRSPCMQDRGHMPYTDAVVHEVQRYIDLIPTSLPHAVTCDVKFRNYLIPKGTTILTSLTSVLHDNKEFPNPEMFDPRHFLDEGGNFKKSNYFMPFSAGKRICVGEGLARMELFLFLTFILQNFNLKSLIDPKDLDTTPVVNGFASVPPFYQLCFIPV
Chain of Cytochrome P450 2D6 (Homo sapiens) (P10635 whole entry, looked up): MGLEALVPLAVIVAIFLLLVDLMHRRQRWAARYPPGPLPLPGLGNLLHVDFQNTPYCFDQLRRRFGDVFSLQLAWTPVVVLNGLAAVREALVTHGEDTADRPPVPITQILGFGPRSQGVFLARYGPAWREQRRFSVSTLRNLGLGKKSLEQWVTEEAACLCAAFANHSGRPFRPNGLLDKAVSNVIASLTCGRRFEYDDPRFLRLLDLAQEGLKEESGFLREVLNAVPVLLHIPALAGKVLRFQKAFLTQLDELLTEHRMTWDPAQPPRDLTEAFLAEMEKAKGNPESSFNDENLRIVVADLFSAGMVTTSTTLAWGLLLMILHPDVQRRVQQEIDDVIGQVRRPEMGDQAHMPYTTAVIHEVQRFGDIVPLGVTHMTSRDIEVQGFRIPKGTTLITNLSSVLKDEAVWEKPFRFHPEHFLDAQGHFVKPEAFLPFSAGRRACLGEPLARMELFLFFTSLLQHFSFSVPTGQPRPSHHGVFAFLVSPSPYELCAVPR
Chain of Lysosomal acid glucosylceramidase (Homo sapiens) (P04062 whole entry, looked up): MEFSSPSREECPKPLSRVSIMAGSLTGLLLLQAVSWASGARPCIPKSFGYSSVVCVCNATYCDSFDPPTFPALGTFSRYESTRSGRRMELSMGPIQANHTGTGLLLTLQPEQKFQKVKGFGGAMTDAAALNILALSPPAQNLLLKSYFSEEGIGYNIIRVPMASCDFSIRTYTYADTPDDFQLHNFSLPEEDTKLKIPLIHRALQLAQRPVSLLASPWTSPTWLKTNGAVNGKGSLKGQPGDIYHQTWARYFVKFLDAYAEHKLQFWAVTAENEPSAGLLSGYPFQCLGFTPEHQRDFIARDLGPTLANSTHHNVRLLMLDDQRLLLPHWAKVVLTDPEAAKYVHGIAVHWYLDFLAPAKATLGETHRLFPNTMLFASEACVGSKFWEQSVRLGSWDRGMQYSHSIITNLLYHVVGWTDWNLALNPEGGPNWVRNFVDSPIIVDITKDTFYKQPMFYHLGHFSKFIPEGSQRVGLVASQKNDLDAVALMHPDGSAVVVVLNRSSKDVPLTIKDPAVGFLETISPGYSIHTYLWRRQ
Chain of 3',5'-cyclic-AMP phosphodiesterase 4B (Homo sapiens) (Q07343 whole entry, looked up): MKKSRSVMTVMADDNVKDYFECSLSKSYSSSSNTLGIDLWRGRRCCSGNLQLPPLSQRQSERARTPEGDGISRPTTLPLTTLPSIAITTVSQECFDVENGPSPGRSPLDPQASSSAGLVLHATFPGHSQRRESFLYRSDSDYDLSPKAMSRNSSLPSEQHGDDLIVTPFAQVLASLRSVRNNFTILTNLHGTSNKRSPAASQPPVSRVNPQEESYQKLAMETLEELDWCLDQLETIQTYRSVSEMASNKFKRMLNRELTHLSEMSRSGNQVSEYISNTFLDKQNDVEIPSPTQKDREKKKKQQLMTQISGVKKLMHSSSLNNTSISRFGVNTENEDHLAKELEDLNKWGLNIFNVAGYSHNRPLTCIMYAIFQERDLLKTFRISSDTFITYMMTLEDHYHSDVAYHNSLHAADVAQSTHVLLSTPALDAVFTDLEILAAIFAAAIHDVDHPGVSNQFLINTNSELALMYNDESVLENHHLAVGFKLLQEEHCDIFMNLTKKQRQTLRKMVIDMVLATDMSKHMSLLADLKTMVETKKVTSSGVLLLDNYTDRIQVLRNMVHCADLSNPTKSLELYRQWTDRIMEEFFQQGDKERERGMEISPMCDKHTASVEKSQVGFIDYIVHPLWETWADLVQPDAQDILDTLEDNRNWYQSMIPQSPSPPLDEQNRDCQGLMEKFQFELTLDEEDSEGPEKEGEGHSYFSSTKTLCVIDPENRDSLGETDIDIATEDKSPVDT
Chain of Luciferin 4-monooxygenase (Photinus pyralis) (P08659 whole entry, looked up): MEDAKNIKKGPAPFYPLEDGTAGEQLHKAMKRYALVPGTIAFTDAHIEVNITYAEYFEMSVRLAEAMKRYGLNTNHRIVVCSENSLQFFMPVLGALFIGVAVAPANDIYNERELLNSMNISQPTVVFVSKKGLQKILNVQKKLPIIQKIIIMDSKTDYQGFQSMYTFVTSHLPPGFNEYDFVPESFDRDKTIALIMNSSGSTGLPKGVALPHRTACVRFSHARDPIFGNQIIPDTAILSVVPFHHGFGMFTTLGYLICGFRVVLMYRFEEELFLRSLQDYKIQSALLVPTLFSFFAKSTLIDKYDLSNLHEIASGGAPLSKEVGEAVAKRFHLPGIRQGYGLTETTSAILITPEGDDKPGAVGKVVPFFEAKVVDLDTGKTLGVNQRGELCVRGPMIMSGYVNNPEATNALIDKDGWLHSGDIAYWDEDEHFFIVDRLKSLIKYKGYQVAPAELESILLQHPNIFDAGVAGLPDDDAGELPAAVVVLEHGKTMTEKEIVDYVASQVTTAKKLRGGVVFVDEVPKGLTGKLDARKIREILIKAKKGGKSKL
Chain of Cytochrome P450 2C9 (Homo sapiens) (P11712 whole entry, looked up): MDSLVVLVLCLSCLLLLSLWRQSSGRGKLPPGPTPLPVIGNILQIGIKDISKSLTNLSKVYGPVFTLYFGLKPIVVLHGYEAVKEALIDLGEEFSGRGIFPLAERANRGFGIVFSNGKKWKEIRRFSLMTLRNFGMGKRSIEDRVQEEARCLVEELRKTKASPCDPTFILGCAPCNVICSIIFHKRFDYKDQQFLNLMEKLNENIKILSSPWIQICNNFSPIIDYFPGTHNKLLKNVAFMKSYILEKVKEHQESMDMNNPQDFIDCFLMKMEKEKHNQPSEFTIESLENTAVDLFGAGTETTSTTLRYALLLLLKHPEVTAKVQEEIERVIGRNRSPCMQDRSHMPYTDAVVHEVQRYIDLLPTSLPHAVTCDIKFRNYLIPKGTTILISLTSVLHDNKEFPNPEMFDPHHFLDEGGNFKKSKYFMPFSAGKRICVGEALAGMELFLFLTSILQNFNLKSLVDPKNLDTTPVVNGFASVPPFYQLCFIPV

COc1cccc2c1C(=O)c1c(O)c3c(c(O)c1C2=O)C[C@](O)(C(=O)CO)C[C@@H]3O[C@H]1C[C@H](N)[C@@H](O)[C@H](C)O1
inactive: Potency [1] > 11.4 µM | activity change, negative = inhibition [2] 13.6% | Potency [3] | activity, negative = inhibition [4] 15.8% | Potency [5] > 46 µM | Potency [6] > 9.22 µM | Potency [7] | Potency [8] | Potency [9] | Potency [10] | Potency [11] | outcome [12] | Potency [13] | outcome [14] | Potency [15] | outcome [16] | activity, negative = inhibition ([17]; parasite line A) 6.65% | activity, negative = inhibition ([17]; parasite line B) 5.26% | Potency (3D7) | Potency (7G8) | Potency (AA1029) | Potency (AS120) | Potency (ATS189) | Potency (ATS95) | Potency (C2A) | Potency (CP185) | Potency (CP191) | Potency (CP192) | Potency (CP194) | Potency (CP201) | Potency (CP203) | Potency (CP211) | Potency (CP215) | Potency (CP217) | Potency (CP237) | Potency (CP238) | Potency (CP247) | Potency (CP250)

Reference: PubChem BioAssay (NCATS)
